Our source for the outcome and AC50 values is PubChem BioAssay (EPA / NIEHS).

Test [1] in a line: CCTE_Shafer_MEA_acute_per_network_burst_spike_number_mean: CCTE's Neural Acute Assay for Average Number of Spikes in a Network Burst, Shafer Lab (AID 2284019).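 On AC50: curve fitted for loss of signal so actives reduce spikes per network burst.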 An outline of the steps: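 Rat primary cortical neurons on 48-well MEA at DIV 13 or 15, 37 C; compounds 0.03-40 uM, at least three wells each. 40-min baseline then 40-min exposure recording; percent change in mean spikes per network burst.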

Test [2] is described as follows: CCTE_Shafer_MEA_acute_per_network_burst_spike_number_std: CCTE's Neural Acute Assay for Standard Deviation of Number of Spikes in a Network Burst, Shafer Lab (AID 2284020).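 Further: fitted for decrease in spike-number SD versus DMSO so actives lower it.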 An outline of the steps: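 Rat primary cortical neurons on 48-well MEA (16 electrodes/well), treated DIV 13 or 15 at 0.03-40 uM, ≥3 wells per compound. 40 min recordings at 37 C before and after dosing; value is percent change in network-burst spike-number SD, negative direction vs DMSO.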

Test [3] in a line: CCTE_Shafer_MEA_acute_per_network_burst_electrodes_number_mean: CCTE's Neural Acute Assay for Mean Number of Electrodes in a Network Burst, Shafer Lab (AID 2284021).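 Further: curves fitted for decreases only so hits reduce electrodes per burst.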 An outline of the steps:
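Rat primary cortical neurons on 48-well MEAs, DIV 13 or 15, were treated at 0.03-40 uM. Spikes were detected at 8x rms noise and recorded at 37 C. The mean electrodes per network burst in a 40 min exposure recording was expressed as percent change from a 40 min baseline.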

Test [4] can be described thus: CCTE_Shafer_MEA_acute_network_burst_percentage: CCTE's Neural Acute Assay for Percentage of Network Bursts, Shafer Lab (AID 2284022).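 Further: curves fitted for loss so actives lower network burst percentage.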 An outline of the steps:
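Rat primary cortical neuron networks on 48-well MEA plates, DIV 13 or 15, treated acutely with compound (0.03-40 uM, at least three wells). Percent of spikes within network bursts compared between 40-min recordings before and during exposure at 37 C, expressed as percent change.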

The nature of test [5]: CCTE_Shafer_MEA_acute_cross_correlation_area: CCTE's Neural Acute Assay for Area of Cross Correlation, Shafer Lab (AID 2284024).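 Further: curves fitted for loss of cross-correlation area so actives lower synchrony.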 An outline of the steps:
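Rat primary cortical neurons on 48-well MEA, DIV 13 or 15; compounds 0.03-40 uM. Baseline and post-exposure 40 min recordings at 37 C; percent change in area under pooled inter-electrode cross-correlation near zero lag, relative to DMSO.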

Test [6] is described as follows: CCTE_Shafer_MEA_acute_cross_correlation_HWHM: CCTE's Neural Acute Assay for Cross Correlation at Half Width at Half Maximum, Shafer Lab (AID 2284026).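 Further: hits are a decrease in cross-correlogram half width relative to DMSO.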 An outline of the steps: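 Rat primary cortical neurons on 48-well MEA plates; 40-min baseline and 40-min post-exposure recordings at 37 C on DIV 13 or 15, compounds 0.03-40 uM. Spikes detected at 8x rms noise; percent change in cross-correlogram HWHM per well vs baseline.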

Test [7] in a line: CCTE_Shafer_MEA_acute_synchrony_index: CCTE's Neural Acute Assay for Synchrony, Shafer Lab (AID 2284027).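 Further: fitted for loss of signal so actives lower synchrony relative to DMSO.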 An outline of the steps:
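Readout is percent change in the unitless network synchrony index (0 low, 1 high) between a 40-min baseline and a 40-min recording in compound. Cultures were primary rat cortical neurons on MEAs, treated at 0.03-40 uM on DIV 13 or 15.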

Test [8] concerns the target Estrogen receptor (Homo sapiens) (UniProt P03372). Briefly: CCTE_Deisenroth_AIME_384WELL_LUC_Active: CCTE's 384-well Estrogen Receptor Transactivation Assay with AIME metabolic competence (ERTA luciferase; metabolism positive), Deisenroth Lab (AID 2284030; active means hit-call score of the fitted dose curve at least 0.9, where 1 is the maximum). An outline of the steps:
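Chemicals (10-point, 0.002-200 uM) were first incubated 2 hours with alginate-immobilized induced male Sprague Dawley rat liver S9. The conditioned medium was then applied to VM7Luc4E2 cells for 24 hours, with ER luciferase induction read by luminescence relative to 17beta-estradiol.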

The nature of test [9]: CCTE_Deisenroth_AIME_384WELL_CTox_Active: Cytotoxicity Assessment (CTOX) in CCTE's 384-well Estrogen Receptor Transactivation Assay with AIME metabolic competence (metabolism positive), Deisenroth Lab (AID 2284037; active means hit-call score of the fitted dose curve at least 0.9, where 1 is the maximum;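 further: activity means signal loss indicating cell death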). An outline of the steps:
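Chemicals pre-incubated 2 hours with alginate-immobilised phenobarbital/beta-naphthoflavone-induced male Sprague Dawley rat liver S9, then conditioned medium applied 24 hour to VM7Luc4E2 cells. Viability by fluorogenic protease substrate; 10-point series 0.002 - 200 uM.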

Test [10] addresses Estrogen receptor (Homo sapiens) (UniProt P03372). In words: CCTE_Deisenroth_AIME_384WELL_LUC_Inactive: CCTE's 384-well Estrogen Receptor Transactivation Assay without AIME metabolic competence (ERTA luciferase; metabolism negative), Deisenroth Lab (AID 2284038; active means hit-call score of the fitted dose curve at least 0.9, where 1 is the maximum;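 further: hits raise estrogen receptor luciferase signal so potencies reflect agonists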). An outline of the steps:
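Metabolism-negative mode: chemicals (10-point, 0.002–200 uM) held 2 h with alginate-water microspheres, then conditioned medium applied to VM7Luc4E2 cells for 24 h. Luciferase induction referenced to 17beta-estradiol.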

A short description of test [11]: CCTE_Deisenroth_AIME_384WELL_CTox_Inactive: Cytotoxicity Assessment (CTOX) in CCTE's 384-well Estrogen Receptor Transactivation Assay without AIME metabolic competence (metabolism negative), Deisenroth Lab (AID 2284039; active means hit-call score of the fitted dose curve at least 0.9, where 1 is the maximum;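 further: cell viability via live-cell protease substrate cleaved to fluorescent probe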). An outline of the steps: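 VM7Luc4E2 human breast cells received conditioned medium from a 2 h incubation of chemical with alginate-water microspheres (no S9), then were exposed 24 h. Viability was read as protease-substrate cleavage to a fluorescent probe; loss of signal was fitted bidirectionally over 0.002–200 uM.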

For test [12], the target named is Estrogen receptor (Homo sapiens) (UniProt P03372). In words: CCTE_Deisenroth_AIME_384WELL_LUC_Shift: CCTE's 384-well Estrogen Receptor Transactivation Assay with AIME metabolic competence data shift (ERTA luciferase; difference in metabolism positive and negative), Deisenroth Lab (AID 2284041).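 Further: shift is response with S9 minus without S9 so positive means metabolism raised ER signal.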 An outline of the steps:
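Chemicals (0.002–200 uM, 10 points) pre-incubated 2 h with alginate-encapsulated induced male Sprague Dawley rat liver S9 or S9-free, then medium applied 24 h to VM7Luc4E2 cells; luciferase. Endpoint is per-concentration difference, S9-positive minus negative.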

Test [13] is described as follows: CCTE_Shafer_MEA_dev_firing_rate_mean: CCTE's Neural Network Formation Assay for Mean Firing Rate, Shafer Lab (AID 2284031).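 On AC50: curve fitted for loss of firing so AC50 reflects decreased mean firing rate.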 An outline of the steps: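 Rat primary cortical neurons were seeded on multielectrode arrays and treated from plating through day 12, with redosing at each feed. Spontaneous spiking was recorded four times; mean firing rate AUC was fitted downward against DMSO.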

A short description of test [14]: CCTE_Shafer_MEA_dev_per_burst_spike_percent: CCTE's Neural Network Formation Assay for Percent of Spikes in a Burst, Shafer Lab (AID 2284032).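 On AC50: fitted as a decrease in burst spike percentage below DMSO baseline.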 An outline of the steps:
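Rat primary cortical neurons on 16-electrode MEA wells, dosed from plating day 0 for 12 days with renewal on DIV 5 and 9; spikes-in-bursts percentage averaged over bursting electrodes, collapsed as AUC across days 5, 7, 9, 12; loss direction versus DMSO.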

A short description of test [15]: CCTE_Shafer_MEA_dev_active_electrodes_number: CCTE's Neural Network Formation Assay for Number of Active Electrodes, Shafer Lab (AID 2284040; active means hit-call score of the fitted dose curve at least 0.9, where 1 is the maximum;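 on AC50: potency for loss of active electrodes versus DMSO so lower counts are hits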). An outline of the steps: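 Primary rat cortical neurons on 16-electrode MEA wells, exposed from day 0 through day 12 with compound renewed at DIV 5 and 9 feeds. Active electrodes (mean firing ≥5 spikes/min) counted at DIV 5, 7, 9, 12; trapezoidal AUC across days, loss-of-signal versus DMSO.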

Test [16] is described as follows: CCTE_Shafer_MEA_dev_bursting_electrodes_number: CCTE's Neural Network Formation Assay for Number of Bursting Electrodes, Shafer Lab (AID 2284043; active means hit-call score of the fitted dose curve at least 0.9, where 1 is the maximum;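 on AC50: potency is for loss of bursting electrodes relative to DMSO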). An outline of the steps:
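Primary rat cortical neurons plated on 16-electrode MEA wells, exposed from day 0 with compound renewed at DIV 5 and 9. Electrodes bursting ≥1 burst per 2 min counted on days 5, 7, 9 and 12; trapezoidal AUC across days, fitted for loss versus DMSO.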

The target in test [17] is Estrogen receptor (Homo sapiens) (UniProt P03372). Briefly: CCTE_Deisenroth_AIME_96WELL_LUC_Active: CCTE's 96-well Estrogen Receptor Transactivation Assay with AIME metabolic competence (ERTA luciferase; metabolism positive), Deisenroth Lab (AID 2284023; active means hit-call score of the fitted dose curve at least 0.9, where 1 is the maximum). An outline of the steps:
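Chemicals pre-incubated 2 h with alginate-immobilized phenobarbital/beta-naphthoflavone-induced male Sprague Dawley rat liver S9, then medium transferred to VM7Luc4E2 cells for 24 h luciferase read-out. 10-point series 0.002 - 200 uM; fitted relative to 17beta-estradiol.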

Test [18] has the same target. Briefly: CCTE_Deisenroth_AIME_96WELL_LUC_Inactive: CCTE's 96-well Estrogen Receptor Transactivation Assay without AIME metabolic competence (ERTA luciferase; metabolism negative), Deisenroth Lab (AID 2284025; active means hit-call score of the fitted dose curve at least 0.9, where 1 is the maximum). An outline of the steps:
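VM7Luc4E2 breast cells, luciferase read 24 h after dosing with medium pre-incubated 2 h on alginate-water lids (metabolism negative). 10-point series 0.002–200 uM, single technical replicate, n≥4; fit relative to 17beta-estradiol.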

Test [19] can be described thus: CCTE_Deisenroth_AIME_96WELL_CTox_Active: Cytotoxicity Assessment (CTOX) in CCTE's 96-well Estrogen Receptor Transactivation Assay with AIME metabolic competence (metabolism positive), Deisenroth Lab (AID 2284028; active means hit-call score of the fitted dose curve at least 0.9, where 1 is the maximum). An outline of the steps:
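Chemicals (0.002–200 uM) were first incubated 2 h with alginate-immobilized phenobarbital/beta-naphthoflavone-induced male rat liver S9; conditioned medium then went onto VM7Luc4E2 cells for 24 h, with viability read by protease-substrate fluorescence, fitted bidirectionally.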

Test [20] can be described thus: CCTE_Deisenroth_AIME_96WELL_CTox_Inactive: Cytotoxicity Assessment (CTOX) in CCTE's 96-well Estrogen Receptor Transactivation Assay without AIME metabolic competence (metabolism negative), Deisenroth Lab (AID 2284029; active means hit-call score of the fitted dose curve at least 0.9, where 1 is the maximum). An outline of the steps: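 Chemicals (0.002 - 200 uM, 10 points) incubated 2 h with alginate-water microspheres (no S9), then medium moved onto VM7Luc4E2 cells for 24 h. Viability by protease-substrate cleavage to fluorescent probe; bidirectional fitting.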

Values joined by “and” are separate entries in the source; they are usually repeats but may differ in a detail not shown here. Equal entries are not always repeated. Inconclusive results are not listed. A structure can be active in one record and inactive in another. Active and inactive are the calls of the source. How the source made its calls, unless noted: active means hit-call score of the fitted dose curve at least 0.9, where 1 is the maximum; inactive means score below 0.9.

Sequence of Estrogen receptor (Homo sapiens) (P03372 whole entry, looked up): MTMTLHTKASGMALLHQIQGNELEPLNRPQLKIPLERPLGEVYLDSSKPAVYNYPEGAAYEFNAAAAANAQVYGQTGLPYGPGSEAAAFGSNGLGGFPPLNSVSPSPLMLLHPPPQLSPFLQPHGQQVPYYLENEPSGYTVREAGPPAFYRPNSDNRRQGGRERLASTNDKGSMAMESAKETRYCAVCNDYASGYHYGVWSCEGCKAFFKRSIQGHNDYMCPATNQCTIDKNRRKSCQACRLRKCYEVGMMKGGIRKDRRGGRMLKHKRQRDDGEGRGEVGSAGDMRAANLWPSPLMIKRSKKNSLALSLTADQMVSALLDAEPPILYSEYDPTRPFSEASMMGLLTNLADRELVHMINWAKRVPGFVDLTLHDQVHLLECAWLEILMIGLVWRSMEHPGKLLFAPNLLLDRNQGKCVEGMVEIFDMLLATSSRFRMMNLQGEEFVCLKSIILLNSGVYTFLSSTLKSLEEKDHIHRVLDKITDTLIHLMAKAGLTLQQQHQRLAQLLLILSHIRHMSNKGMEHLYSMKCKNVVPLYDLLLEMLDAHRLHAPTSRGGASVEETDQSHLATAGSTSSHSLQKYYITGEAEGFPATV

With `CC(C)C1(C)N=C(c2ncccc2C(=O)O)NC1=O` (stereo not drawn), the compound was called inactive in [1], in test [2], in test [3], in test [4], in [5] and in test [6]. Moreover, in [7], the compound was classed as inactive.
Turning to `CC(C)N1C(=O)N(c2ccccc2)CSC1=NC(C)(C)C`, the AC50 in test [1] is 13.5 µM (active); in test [2], 17.6 µM (active); in [3], 17.4 µM (active); in [4] it was 26.5 µM (active); in test [6], 20 µM (active); in test [7] it was 23.2 µM (active). The compound was called inactive in [5], in test [8], in [9], in test [10], in [11] and in [12].
Regarding `CCOP(=O)(OCC)Oc1nc(Cl)c(Cl)cc1Cl`, the AC50 is 0.00674 µM (active) in test [1]; 0.0114 µM (active) in test [3]; 34.8 µM (active) in [6]; 0.0262 µM (active) in [7]; 1.39 µM (active) and 15 µM (active) in test [14]; 904 nM (active) and 8.09 µM (active) in test [15]. Also, the AC50 in test [16] was 852 nM (active) and 6.59 µM (active). The outcome in [2], in test [4], in test [5], in test [8], in [13] and in test [14] was inactive. For the same compound, the outcome in [10], in test [15] and in [12] was inactive.
Regarding `CCCN(CC)CC1COC2(CCC(C(C)(C)C)CC2)O1` (stereo not drawn), the result in test [1], in [2], in [3], in test [4], in test [5] and in test [6] was inactive. Besides, in test [7], the compound was classed as inactive. Moreover, the AC50 is 66 nM (active) in test [13], 335 nM (active) in [14], 246 nM (active) in [15] and 223 nM (active) in test [16].
Take `N#Cc1c[nH]cc1-c1cccc2c1OC(F)(F)O2`: the compound was classed as inactive in [1], in test [3], in test [4], in test [5] and in [7]. The AC50 in [2] and in test [6] was 20 µM (active) in each case.
For the compound `CC1(C)C(C=C(Cl)Cl)C1C(=O)OC(C#N)c1cccc(Oc2ccccc2)c1` (stereo not drawn), the result in [1], in test [2], in test [17], in test [5], in test [6] and in [19] was inactive. In addition, the call in test [20], in [13], in test [14], in test [15], in test [12] and in test [16] was inactive. Besides, the AC50 is 0.622 µM (active) in test [3]; 1.94 µM (active) in test [4]; 57 µM (active) in test [18]; 3.97 µM (active) in test [7]; 40.8 µM (active) in test [8]; 2980 nM (active) in [13]. The AC50 was 10000 nM (active) in test [14]; 57.9 µM (active) in test [10]; 2.33 µM (active) in test [11]; 9000 nM (active) in test [15]; 6240 nM (active) in [16].
Consider `CCOc1cc(C(C)(C)C)ccc1C1COC(c2c(F)cccc2F)=N1` (stereo not drawn), for which the compound was classed as inactive in test [1] and in test [5]. Also, the AC50 in test [2] was 29 µM (active); in test [3] it was 4.3 µM (active); in test [4] it was 20 µM (active); in test [6], 20 µM (active); in test [7] it was 20 µM (active).
